# Assay outcomes (PubChem BioAssay)
# HCV inhibitor: inhibitors of hepatitis C virus infection | AID 651820 | actives 3.4% (n = 340,000) | Huh7.5.1 HCVcc-Cre infection, luciferase reporter, 44 h | Potency, µM (series often up to 41.8 µM), without a hit: at the highest dose activity change, negative = inhibition, actives largely listed as inhibitors; active = well fitted inhibition curve with a large enough effect; inconclusive = small, poorly fitted or top-dose-only effect, or another doubt; inactive = no such curve, though single readings can be large or run the other way; note: potency is the fitted concentration of half-maximal effect; % is set by controls: 0 for no effect and ±100 for the full control effect
#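 Compounds are dispensed onto cells plated 4 h earlier at 1,000 per well, with HCVcc-Cre virus (about 0.5 moi) added next. Following 44 h of culture, luminescent signal is measured for 15 sec after 15 min with substrate at room temperature.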
# SARS PLpro yeast: inhibitors of SARS-CoV papain-like protease in yeast | Potency, µM (top dose mostly 32.9 µM), inactives show at the highest dose activity, positive = growth rescue, hits mostly activators | actives 0.19% (n = 330,000) | S. cerevisiae expressing SARS-CoV PLpro, growth rescue; calls by dose curve; note: potency is the fitted concentration of half-maximal effect; 0% is about no effect; nearly all actives have a fitted effect of over 55% in size
# Marburg entry inh: inhibitors of Marburg virus binding or cell entry; Marburg virus pseudotyped entry inhibition, cell reporter; Potency, µM (series often up to 37.8 µM), inactives show at the highest dose activity change, negative = inhibition, usual class: inhibitors; actives 1.8% (n = 300,000); calls by dose curve; tested in HEK293 cells; note: potency is the fitted concentration of half-maximal effect; % is set by controls: 0 for no effect and ±100 for the full control effect
# HCMV antiviral: inhibitors of human cytomegalovirus; activity change, negative = inhibition, % at 57.5 µM; HFF cells, HCMV-luciferase reporter, 72 h; hits give low values; actives 4.5% (n = 410,000); in the data active = activity change below about -60%; inconclusive = no clear call, values can overlap the other calls; inactive = above about -39%; note: % is set by controls: 0 for no effect and ±100 for the full control effect
#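 Inhibition of viral replication was scored as loss of reporter luminescence in HFFs infected with HCMV-luciferase (MOI 1 PFU/cell) for 72 h; compounds tested at 2 doses, normalized to buffer and Salinomycin controls.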
# FMDV antiviral: foot and mouth disease virus antiviral activity; FMDV antiviral cell-based qHTS; Potency, µM (titrated, usually from 57.9 µM), for the others: at the top dose activity change, negative = inhibition, hits mostly inhibitors; actives 1.2% (n = 410,000); calls by dose curve; tested in HEK293T cells; note: read-out not given here; potency is the fitted concentration of half-maximal effect; % is set by controls: 0 for no effect and ±100 for the full control effect; nearly all actives have a fitted effect of over 45% in size
# LASV entry inh: Lassa virus entry inhibition; AID 540256; actives 1.2% (n = 300,000); Potency, µM (series often up to 37.9 µM), without a hit: top-dose activity change, negative = inhibition, hits mostly inhibitors; Lassa virus pseudotype entry inhibition, cell reporter; calls by dose curve; tested in HEK293 cells; note: potency is the fitted concentration of half-maximal effect; % is set by controls: 0 for no effect and ±100 for the full control effect; nearly all actives have a fitted effect of over 50% in size
# Numbers without * were called inactive; ? = inconclusive; . = no result shown; + = active, no number; ! = a repeat was not active; [ ] = remark or other dose. This is a sample that favours compounds with a hit; in the whole collection about 8% have one here.
SMILES,HCV inhibitor,SARS PLpro yeast,Marburg entry inh,HCMV antiviral,FMDV antiviral,LASV entry inh
CS(=O)(=O)NCCNc1ncc(C(F)(F)F)cc1Cl,-12.7%,-2.6%,-8.2%[46.1 µM],?,0.3%,0.0%
CCCN1CCN(CCCNC(=O)c2cc3c(s2)-c2ccccc2OC3)CC1,10µM*,1.8%,?,-23.2,0.1%,.
O=C(/C=C/c1ccco1)NCCc1ccc(F)cc1,-19.5%,-0.9%,18.1%[46.1 µM],-77.7*,22.0%,19.4%[46.1 µM]
CN(C)c1ccc(-c2[nH][nH]c(=O)c2NC(=O)c2ccccn2)cc1,.,.,.,-60.7*,1.0%,.
CC1=C(C(=O)N(C(C)C)C(C)C)CC(CC(=O)NCCc2ccccn2)C(=O)N1CCCN1CCCC1=O (stereo not given),.,.,.,18.6,-8.3%,.
COc1cc2c(cc1Cl)/C(=C\CCN(C)C)c1ccccc1S2,?,-15.0%,?,-32.3,-20.8%,?
COc1ccc2sc(N(CCCN(C)C)C(=O)c3ccc(S(=O)(=O)N(C)Cc4ccccc4)cc3)nc2c1,10µM*,-5.0%,?,-35.8,-24.1%,?
Cc1ccsc1/C=N/Nc1nc(=O)[nH]nc1C,?,-3.0%,?,-6.5,7.4%,18.3µM*
Cc1ccc(/C([O-])=C(/C(=S)NCc2ccco2)[n+]2ccccc2)cc1,.,-2.6%,.,.,.,.
O=C(Cc1ccc(Cl)cc1)Nc1ccc(Cl)cn1,-8.8%,-4.5%,-1.4%[46.1 µM],4.3,10.9%,-21.7%[46.1 µM]
Cc1ccnc(NC(c2cc(C)ccc2O)c2ccc3cccnc3c2O)c1 (stereo not given),.,.,?,110.3,0.0%,?
CC(C)CC(COCc1ccc(F)cc1)N1CCN(C(=O)c2cccc(C(F)(F)F)c2)CCC1=O (stereo not given),-7.9%,3.2%,?,11.3,-21.8%,20.6µM*
CCN(c1cccc(C)c1)S(=O)(=O)c1nnc(NC(=O)c2cccs2)s1,.,.,.,12.0,37.5%,10µM*
COc1cc(C(=O)N(C)CCOc2ccccc2)ccc1OCC(=O)Nc1cccc(C(F)(F)F)c1,2.82µM*,.,?,-69.4*,?,-28.9%
Cc1cc(NC(=O)CCl)on1,?,8.5%,-16.9%[46.1 µM],-68.0*,?,-19.0%
Cc1ccc(Cn2c(=O)n(-c3cc(C)cc(C)c3)c(=O)c3oc4ccccc4c32)cc1,.,.,.,2.1,-23.5%,9.2%[46.1 µM]
CC(C)c1cc(NC(=O)CCl)on1,-1.9%,15.8%,.,-11.1,?,.
O=C(O)CCSc1nnc(COc2cccc3ccccc23)n1-c1cccc(Cl)c1,10.3%,-0.5%,?,-99.0*,6.3%,12.2%[46.1 µM]
COC(=O)C(NC(=O)c1ccccc1)c1ccccc1 (stereo not given),11.5%,9.8%,28.2%,67.2,28.2%,-3.9%
CCOc1ccc(NC(=O)CSc2nnc(CNC(=O)C34CC5CC(CC(C5)C3)C4)n2CC)cc1,.,.,-5.9%[46.1 µM],-12.7,-14.8%,-10.0%[46.1 µM]
COC(=O)CC1=C(C(=O)OC)C(c2cccs2)C(C#N)=C(N)O1 (stereo not given),22.2%,5.1%,3.4%[46.1 µM],-100.7*,0.0%,-2.8%
CC(C)c1ccccc1-n1c(SCC(=O)c2ccc3c(c2)NC(=O)CO3)nc2ccccc2c1=O,12.6µM*,0.3%,?,-30.4,?,?
CCN1C(=S)NC(c2cccs2)C(C(=O)OC)=C1C (stereo not given),.,.,38.4%[14.2 µM],.,.,?
COc1cc(/C=C/C(C)=NNc2ccccc2)ccc1O,?,.,?,-61.3*,2.9%,-27.2%[46.1 µM]
CCN(CC)c1ccc(NS(=O)(=O)c2ccc3c(c2)CCCN3C(C)=O)c(C)c1,.,.,.,-29.6,-10.1%,?
SMILES,HCV inhibitor,SARS PLpro yeast,Marburg entry inh,HCMV antiviral,FMDV antiviral,LASV entry inh
C=CCn1c(SCC(=O)Nc2sccc2C(N)=O)nc2ccccc2c1=O,11.2µM*,-1.8%,?,-37.5,?,?
CC1=C(C(=O)Nc2ccccc2)C(c2cccn2C)n2ncnc2N1 (stereo not given),.,.,.,21.2,?,-6.4%[46.1 µM]
O=C1C(=O)N(CCN2CCOCC2)C(c2ccncc2)/C1=C(/O)c1ccc2c(c1)OCO2 (stereo not given),0.9%,11.6%,3.2%,12.3,10.1%,21.7%
COc1ccc(CN2C(=O)C(C)N(C(=O)c3c(F)cccc3F)c3ccccc32)cc1 (stereo not given),?,-4.8%,.,?,35.5µM*,.
COc1ccc2[nH]c(=O)c(CN(Cc3cccs3)Cc3nnnn3C(C)(C)C)cc2c1,-14.9%,6.7%,18.3µM*!,-67.0*,-27.7%,-14.7%
CC(C)Cn1c(C(C)C)nc([N+](=O)[O-])c1S(=O)(=O)c1ccc(F)cc1,?,-0.3%,?,-72.1*,15.8µM*,-25.4%
O=C(CCS(=O)(=O)c1ccccc1)Nc1ncc([N+](=O)[O-])s1,5.6%,-9.9%,-7.1%[46.1 µM],?,31.1%,14.7%[46.1 µM]
CCc1nc(N=C(N)N)nc2ccccc12,.,3.3%,.,-82.0*,.,.
N#C/C(=C\c1coc2ccc(O)cc2c1=O)C(=O)Nc1nc2ccccc2s1,?,-2.5%,.,-73.1*,?,.
COc1ccc(-c2csc(N3C(=O)C4C5c6ccccc6C(c6ccccc65)C4C3=O)n2)cc1 (stereo not given),8.2%,14.6%,-3.0%,-62.4*,-13.1%,5.7%
CCCCCC(=O)N1CCN(S(=O)(=O)c2ccc3c(c2)OCCO3)CC1,21.9%,4.3%,?,5.5,-10.1%,-17.0%
O=C(CCN1CCN(c2ccccc2)CC1)N/N=C/c1ccccc1OC(F)F,?,-2.7%,?,-34.8,-7.9%,?
CCOC(=O)N1CCN(C(=O)C2CC(c3cc(OC)ccc3OC)=NO2)CC1 (stereo not given),-5.9%,-10.0%,5.9%,7.5,12.2%,0.4%
COC1(C(F)(F)F)NC(=O)N(c2ccc(F)cc2)C1=O (stereo not given),.,.,-4.3%[46.1 µM],9.7,-11.6%,-0.8%[46.1 µM]
Oc1ccc(/C=C/c2nc(-c3ccccc3O)n(-c3ccccc3)n2)cc1,?,-34.3%,?,-8.1,-0.5%,11.6µM*
COc1ccc(-c2cc(-c3ccccc3)nc3c2COc2ccc(F)cc2-3)cc1,.,.,-18.3%[46.1 µM],-11.7,-10.5%,11.1%[46.1 µM]
Nc1ncnc2c1ncn2[C@@H]1O[C@H](COP(=O)(O)O)[C@@H](O)[C@H]1O,0.562µM*,-34.2%,.,45.4,4.8%,.
CC(=NNC(=S)N1CCCC1)c1ccccn1,.,.,.,-98.9*,13.7%,.
Cc1c(C(=O)N2CCN(S(=O)(=O)c3cccs3)CC2)oc2ccc(F)cc12,15.9%,-1.6%,.,-27.2,-17.7%,.
COc1ccccc1CCNC(=O)Cc1c(C)c2cc(Cl)c(O)cc2oc1=O,.,.,-0.1%[46.1 µM],-18.2,-15.3%,-2.1%[46.1 µM]
COc1cc(NC(=O)C2CCCCC2)c2ncccc2c1,10µM*,-11.6%,-7.3%,23.8,-6.4%,3.1%
CCOc1ccccc1N(CC(=O)O)S(=O)(=O)c1ccccc1,8.3%,-4.1%,16.1%,22.9,-2.4%,15.8%
NCCCCCc1nnc(SCc2ccccc2Cl)o1,-19.7%,0.3%,?,-76.2*,?,?
